From the emibetuzumab library of Makowski et al. (2022) come the findings set out here.

To fix the notation:
B1: VH:VL chains; a variant is named by its letters at X, in order (parent)
chain 1: QVQLVQSGAEVKKPGASVKVSCKASGYTFTDYXMHWVRQAPGQGLEWMGXVNPNXXXTTYNQKFEGRVTMTTDTSTSTAYMELRSLRSDDTAVYYCARXNXLDXWGQGTTVTVSS
chain 2: DIQMTQSPSSLSASVGDRVTITCSVSSSVSSIYLHWYQQKPGKAPKLLIYSTSNLASGVPSRFSGSGSGTDFTLTISSLQPEDFATYYCQVYSGYPLTFGGGTKVEIK

The other results are listed elsewhere or left out. The true hit rate is not given.

Variants of B1 are the subject of the assay. Put plainly: yeast display scFab, FACS + sequencing. Particulars: with MET. In outline:
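Round-3 sorted and input populations from a heavy-chain CDR mutant scFab yeast library were deep sequenced in two replicates. Sorting used FACS on cells labelled for 3 h at room temperature with 1 nM HGFR-Fc and anti-Myc in PBSB with 1% milk, keeping the top 50% antigen-positive cells. Any sequence seen in both antigen-positive samples was called a binder, while one seen only in the input was called a non-binder.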
As to YRARSAGF, the antigen binding call was “binds”.
Next, VRARGAGF: “binds”; VRAGDDVF: “no binding”; VGTKGAGF: “no binding”.
For YRARSAGF chain 1 G108D, the antigen binding call was “no binding”.
The same measure for DEKKADWA: “no binding”; for SEEGTDGV: “no binding”.
Next, YRGRGSWY: “binds”.
YKTESYWY: the antigen binding call was “no binding”.
As to YRGRGYWY, the antigen binding call was “binds”.
YKGRGYSY: the antigen binding call is on record as “no binding”.
The same measure for YKGRGYWY: “binds”; for YTEETDGF: “no binding”.
As for SEARSYAV, the antigen binding call is on record as “no binding”.
On to SKGTDDWV, for which the antigen binding call is given as “no binding”.
As for SAEEDDVY, the antigen binding call is recorded as “no binding”.
For VTGEDDGS, the antigen binding call is reported as “no binding”.
For the variant YRGASSGF, the antigen binding call is “binds”.
On to YRGGSAGF, for which the antigen binding call is listed as “binds”.
For YRGADFGF, the antigen binding call is on record as “no binding”.
Turning to YRTGTAGF, the antigen binding call is recorded as “binds”.
Turning to YRGKGAGF, the antigen binding call is “binds”.
As for YRGGTFGF, the antigen binding call is reported as “no binding”.
Next, DEAKAAVD: “no binding”.
For SETGGDWV, the antigen binding call is “no binding”.
In the case of SREAASGV, the antigen binding call is listed as “no binding”.
Next, ARGKGSGD: “no binding”; STGKGSGV: “no binding”.
As to YRGESSGF, the antigen binding call was “binds”.
The same measure for VRGKGDWV: “no binding”; for VTGTGSGF: “no binding”; for VRGKGSGV: “binds”.
On to SRGKGSGV, for which the antigen binding call is recorded as “binds”.
As to VTGKGDGV, the antigen binding call was “no binding”.
Turning to VRGKGSGF, the antigen binding call is recorded as “binds”.
Turning to VTGTGSLV, the antigen binding call is recorded as “no binding”.
Next, DEGGTDAA: “no binding”.
In the case of AAEKDDLA, the antigen binding call is recorded as “no binding”.
Next, FRGKGSGF: “binds”.
Next, DRAGDDVF: “no binding”; YTGTGAVF: “no binding”; YRGKSSGF: “binds”.
YRAKSAVF: the antigen binding call is listed as “binds”.
The same measure for YRKRSVVF chain 1 S115F: “no binding”; for YRGKGAVF: “binds”; for YRGKGSGS: “binds”.
Turning to YRGKGDGS, the antigen binding call is “no binding”.
Regarding YRGKGSGF, the antigen binding call was “binds”.
On to DARGGDGS, for which the antigen binding call was “no binding”.
On to FRTGDAGA, for which the antigen binding call was “binds”.
Take FRTGDDAA: the antigen binding call is “binds”.
On to FRTGDDGA, for which the antigen binding call is “binds”.
Regarding DRGGDDAA, the antigen binding call is reported as “no binding”.
As for FATGSDGA, the antigen binding call is on record as “no binding”.
The same measure for FRTGDDAV: “binds”; for DRAGDDGA: “no binding”; for FRETDFGA: “no binding”.
For the variant DRAGDDAV, the antigen binding call was “no binding”.
For ARAGDDAV, the antigen binding call is “no binding”.
The same measure for DRTGDDVA: “no binding”; for DREEGDWV: “no binding”.
Take STAEDFVV: the antigen binding call is listed as “no binding”.
On to YAGKGFGA, for which the antigen binding call is “no binding”.
With YAGRGFGA, the antigen binding call is listed as “no binding”.
Turning to VRRGSFGA, the antigen binding call is given as “no binding”.
On to YRKRTFGA, for which the antigen binding call is recorded as “no binding”.
YGAGDFGA: the antigen binding call was “no binding”.
Next, YARTGFGA: “binds”; YRRGGFGA: “binds”; YRRGSFGA: “binds”.
For the variant SKKEDSAD, the antigen binding call is recorded as “no binding”.
As to YKAGGALD, the antigen binding call is on record as “binds”.
The same measure for SEARSALD: “no binding”; for SKAGGDVD: “no binding”.
Next, SKAGGALD: “binds”; VKAGGDSD: “no binding”.
SKAGGSAD: the antigen binding call is on record as “binds”.
Take YKAKGALD: the antigen binding call is on record as “binds”.
As for VATGDDVY, the antigen binding call is recorded as “no binding”.
VRAGAFSV: the antigen binding call was “no binding”.
Next, DTGTGDVF: “no binding”.
Take VEEEGDVY: the antigen binding call is recorded as “no binding”.
In the case of AKTRDDVA, the antigen binding call is reported as “no binding”.
Regarding YRTRSAGV, the antigen binding call is “binds”.
In the case of YRTRGAGV, the antigen binding call is “binds”.
Take YTTRGDGV: the antigen binding call is given as “no binding”.
As to YRTRSAVV, the antigen binding call is reported as “binds”.
YRTGAAGV: the antigen binding call was “binds”.
Next, YGTRSYGV: “no binding”; DRGGDAVV: “no binding”.
DTGTGSGA: the antigen binding call is “no binding”.
Regarding VEGTGAGD, the antigen binding call was “no binding”.
Next, YAGKNAVV: “binds”.
The same measure for YTKRSAVV: “no binding”; for YRKGAAVV: “binds”; for DGGKNAVV: “no binding”.
YRKGGAVV: the antigen binding call is “binds”.
Turning to DAGKGAVV, the antigen binding call was “no binding”.
For YTGTSAVV, the antigen binding call is listed as “no binding”.
In the case of YRARSSVV, the antigen binding call was “binds”.
Next, YRARSAVV: “binds”; SEARSAVV: “no binding”.
Take VTTKSDGY: the antigen binding call was “no binding”.
Next, YATGDDGV: “no binding”; SEGGTDVV: “no binding”; VTTEASLD: “no binding”.
Regarding VAGGDALD, the antigen binding call is given as “no binding”.
The same measure for VRTEDSLD: “binds”; for VRTEDSGD: “binds”; for VRTEDALD: “binds”.
With VRTEDSLV, the antigen binding call is “no binding”.
Turning to VRTEDDVD, the antigen binding call is reported as “no binding”.
For the variant VTGGDSGD, the antigen binding call is recorded as “no binding”.
VRTEDALV: the antigen binding call was “binds”.
Next, VRTEDDLV: “no binding”.
For the variant VRTAASGD, the antigen binding call is “no binding”.
For DGGGNDLA chain 1 R87K, the antigen binding call is on record as “no binding”.
For the variant VAGTGFWV, the antigen binding call was “no binding”.
Consider AGETGFSA, for which the antigen binding call is “no binding”.
Next, VRTRSSLD: “binds”; YRAGGALS: “binds”.
YRAKGALS: the antigen binding call is given as “binds”.
Turning to YKARGALS, the antigen binding call was “binds”.
Next, YRARGALS: “binds”; DAARGDAV: “no binding”; VEKKDYSA: “no binding”.
The same measure for DEGGTAVA: “no binding”; for DAGGAAVS: “no binding”; for YRAKGAGS: “binds”.
On to FTTRSALS, for which the antigen binding call is listed as “no binding”.
Turning to DAGKGALF, the antigen binding call is recorded as “no binding”.
Regarding YRAKGALF, the antigen binding call is listed as “binds”.
With FRAGGALS, the antigen binding call is “binds”.
With YRAAGAGS, the antigen binding call is listed as “binds”.
Take YTGEADAS: the antigen binding call was “no binding”.
